Where “and” joins values, the source holds several entries; their conditions need not be identical. Identical values can stand only once. Out of some 5,500 compounds screened, about 2,000 (36%) were called active. Another 18% or so got no clear call; they are omitted. No stated cut-off is given here; in the data, active means normalized growth mostly below about 0.91 (no sharp cut-off); inconclusive means no clear call, values can overlap the other calls; inactive means mostly above about 0.92. The list shows a part of the results.
Assay: chemical genetic growth profiling, strain panel (AID 1159580);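 further: tested at 20 µM; growth read once vehicle control cultures reached saturation at 30 °C; 1 = growth at the plate median or of vehicle wells; lower values mean less growth of the strain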
Settings: S. cerevisiae deletion strains, growth OD

Measured: normalized growth

CN(N=O)C(=O)N[C@@H]1[C@@H](O)[C@H](O)[C@@H](CO)O[C@@H]1O
inactive: locus YAL021C, strain ccr4, hits give low values 1 | locus YAL026C, strain drs2, hits give low values 0.991 | locus YAL030W, strain snc1, hits give low values 0.988 | locus YBL061C, strain skt5, hits give low values 1.01 | locus YBR009C, strain hhf1, hits give low values 0.979 | locus YBR021W, strain FUR4, hits give low values 1 | locus YBR023C, strain chs3, hits give low values 0.999 | locus YBR171W, strain sec66, hits give low values 1.01 | locus YBR229C, strain ROT2, hits give low values 1 | locus YBR231C, strain swc5, hits give low values 0.997 | locus YBR279W, strain paf1, hits give low values 1.02 | locus YCL011C, strain gbp2, hits give low values 1 | locus YCL016C, strain dcc1, hits give low values 1.03 | locus YCL029C, strain bik1, hits give low values 0.99 | locus YCL061C, strain MRC1, hits give low values 1.02 | locus YCL069W, strain vba3, hits give low values 0.974 | locus YCR088W, strain abp1, hits give low values 0.973 | locus YDL005C, strain med2, hits give low values 0.98 | locus YDL035C, strain GPR1, hits give low values 1.03 | locus YDL040C, strain nat1, hits give low values 0.999 | locus YDL074C, strain BRE1, hits give low values 1.02 | locus YDL101C, strain DUN1, hits give low values 1.01 | locus YDL134C, strain PPH21, hits give low values 1.02 | locus YDL185W, strain tfp1, hits give low values 1.02 | locus YDL192W, strain arf1, hits give low values 1.01 | locus YDR001C, strain nth1, hits give low values 0.978 | locus YDR069C, strain doa4, hits give low values 0.986 | locus YDR101C, strain arx1, hits give low values 0.979 | locus YDR137W, strain rgp1, hits give low values 0.938 | locus YDR150W, strain NUM1, hits give low values 1.01 | locus YDR159W, strain sac3, hits give low values 0.945 | locus YDR162C, strain NBP2, hits give low values 1.04 | locus YDR195W, strain ref2 0.988 | locus YDR297W, strain sur2, hits give low values 0.998 | locus YDR318W, strain mcm21, hits give low values 1.01 | locus YDR334W, strain swr1, hits give low values 0.95 | locus YDR335W, strain msn5, hits give low values 0.981 | locus YDR388W, hits give low values 1.01 | locus YDR392W, strain spt3, hits give low values 0.956 | locus YDR502C, strain sam2, hits give low values 0.998 | locus YEL003W, strain gim4, hits give low values 0.995 | locus YEL037C, strain rad23, hits give low values 0.986 | locus YEL061C, strain CIN8 (second series), hits give low values 0.971 | locus YEL061C, strain CIN8, hits give low values 1.01 | locus YER015W, strain faa2, hits give low values 1 | locus YER016W, strain bim1, hits give low values 0.983 | locus YER110C, hits give low values 1.01 | locus YER111C, strain swi4, hits give low values 0.998 | locus YER155C, strain BEM2 (second series), hits give low values 0.983 | locus YER155C, strain BEM2, hits give low values 1 | locus YER167W, strain BCK2, hits give low values 1.02 | locus YFR010W, strain ubp6, hits give low values 0.954 | locus YGL078C, strain dbp3, hits give low values 1 | locus YGL086W, strain mad1, hits give low values 0.989 | locus YGL167C, strain pmr1, hits give low values 0.993 | locus YGL173C, strain kem1, hits give low values 1.01 | locus YGL227W, strain vid30, hits give low values 1.01 | locus YGL240W, strain doc1, hits give low values 0.985 | locus YGL248W, strain PDE1, hits give low values 0.996 | locus YGL253W, strain hxk2, hits give low values 0.982 | locus YGR078C, strain PAC10, hits give low values 0.999 | locus YGR135W, strain pre9, hits give low values 1.04 | locus YGR229C, strain SMI1, hits give low values 1.01 | locus YGR252W, strain gcn5, hits give low values 1.02 | locus YHR013C, strain ard1, hits give low values 0.999 | locus YHR027C, strain rpn1, hits give low values 0.99 | locus YHR030C, strain SLT2, hits give low values 1 and 1.02 | locus YHR079C, strain IRE1 (second series), hits give low values 1 | locus YHR079C, strain IRE1, hits give low values 1.07 | locus YHR094C, strain hxt1, hits give low values 1 | locus YHR129C, strain ARP1, hits give low values 0.998 | locus YHR142W, strain chs7, hits give low values 0.962 | locus YHR200W, strain rpn10, hits give low values 1.01 | locus YIL066C, strain RNR3, hits give low values 1.01 | locus YIL073C, strain SPO22, hits give low values 1.14 | locus YIL125W, strain kgd1, hits give low values 1 | locus YIR030C, strain dcg1, hits give low values 1 | locus YJL092W, strain hpr5, hits give low values 0.979 | locus YJL095W, strain BCK1 (second series), hits give low values 1 | locus YJL095W, strain BCK1, hits give low values 1.02 and 1 | locus YJL115W, strain asf1, hits give low values 0.981 | locus YJL129C, strain trk1, hits give low values 0.984 | locus YJL134W, strain LCB3, hits give low values 1 | locus YJL154C, strain vps35, hits give low values 0.998 | locus YJL164C, strain tpk1, hits give low values 0.993 | locus YJL166W, strain qcr8, hits give low values 1 | locus YJL168C, strain set2, hits give low values 1.01

Source: PubChem BioAssay AID1159580 (chemical genetic matrix, 2015)
